The supplement of paper PMC10849652
Of roughly 7,900 targets only a part is listed; those with a hit were picked by preference. About 0.6% of all pairs of compound and target were hits.

How the values were obtained:
Experiment in all cases: log2 fold change, soluble protein after heating vs DMSO (PISA); higher = thermal stabilisation; K562 cells, 10 uM, 30 min; active = over 0.2 and 3.5 SD of the protein, either way, in both replicates (recomputed)
[1] = compound: NC(=O)Nc1cc(-c2cccc(F)c2)sc1C(=O)N[C@H]1CCCNC1
Summary of the method: (§1)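 For each measurement, 10 μM compound was applied for 30 min to K562 cells at 2×10^6 cells/mL. Aliquots were heated for 3 min across 48°C-58°C, pooled, and extracted in PBS with 0.5% NP-40 at 4°C; the supernatant after 21,000xg for 90 min was soluble protein. This was quantified by TMTpro 16plex LC-MS/MS with channel sums equalised, and thermal stability was reported relative to control samples from duplicates, on a log2 fold-change scale.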

[2] = compound: NC(=O)c1cnc(N[C@@H]2CCCC[C@@H]2N)nc1Nc1cccc(-n2nccn2)c1
Summary of the method: as §1

[3] = compound: NC1(c2ccc(-c3nc4ccn5c(=O)[nH]nc5c4cc3-c3ccccc3)cc2)CCC1
Summary of the method: as §1

[4] = compound: NCC(=O)Nc1ccc(-n2nc(C(F)(F)F)cc2-c2ccc3c(ccc4ccccc43)c2)cc1
Summary of the method: as §1

entinostat = compound: Nc1ccccc1NC(=O)c1ccc(CNC(=O)OCc2cccnc2)cc1 [entinostat]
Summary of the method: as §1

vorinostat = compound: O=C(CCCCCCC(=O)Nc1ccccc1)NO [vorinostat]
Summary of the method: as §1

citarinostat = compound: O=C(CCCCCCNC(=O)c1cnc(N(c2ccccc2)c2ccccc2Cl)nc1)NO [citarinostat]
Summary of the method: as §1

silmitasertib = compound: O=C(O)c1ccc2c(c1)nc(Nc1cccc(Cl)c1)c1ccncc12 [silmitasertib]
Summary of the method: as §1

[5] = compound: O=C1NC(=O)C(c2cnc3ccccn23)=C1c1cn2c3c(cc(F)cc13)CN(C(=O)N1CCCCC1)CC2
Summary of the method: as §1

[6] = compound: c1cc(OCCN2CCCCC2)cc(-c2n[nH]c3ccc(-c4nnc[nH]4)cc23)c1
Summary of the method: as §1

entospletinib = compound: c1cn2cc(-c3ccc4cn[nH]c4c3)nc(Nc3ccc(N4CCOCC4)cc3)c2n1 [entospletinib]
Summary of the method: as §1

Measured: log2 fold change

PDCD4 (UniProt Q53EL6)
UniProt Q53EL6, sequence (Q53EL6 whole entry, looked up): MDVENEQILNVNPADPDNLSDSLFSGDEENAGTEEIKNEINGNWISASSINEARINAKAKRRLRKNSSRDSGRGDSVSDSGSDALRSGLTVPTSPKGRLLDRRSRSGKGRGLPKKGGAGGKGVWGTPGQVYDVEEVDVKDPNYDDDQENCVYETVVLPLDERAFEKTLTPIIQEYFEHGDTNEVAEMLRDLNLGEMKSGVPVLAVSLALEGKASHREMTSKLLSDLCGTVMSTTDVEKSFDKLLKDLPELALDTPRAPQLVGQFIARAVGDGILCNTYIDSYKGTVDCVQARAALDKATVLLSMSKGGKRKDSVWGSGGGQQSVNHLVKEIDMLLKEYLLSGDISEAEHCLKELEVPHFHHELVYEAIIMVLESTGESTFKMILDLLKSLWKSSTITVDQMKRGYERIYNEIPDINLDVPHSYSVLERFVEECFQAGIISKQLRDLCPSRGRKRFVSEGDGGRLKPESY
inactive: [1] -0.001 | [2] 0.011 | [3] -0.087 | [4] -0.064 | entinostat -0.044 | vorinostat 0.042 | citarinostat 0.059 | silmitasertib 0.145 | [5] -0.041 | [6] 0.092 | entospletinib -0.002

PARP16 isoform 3 (UniProt Q8N5Y8)
inactive: [1] 0.116 | [2] 0.077 | [3] 0.239 | [4] -0.036 | entinostat 0.053 | vorinostat 0.117 | citarinostat 0.006 | silmitasertib -0.197 | [5] -0.022 | [6] -0.065 | entospletinib 0.074

PRKCA (UniProt P17252)
inactive: [1] -0.085 | [2] -0.134 | [3] -0.181 | [4] -0.029 | entinostat 0.057 | vorinostat 0.117 | citarinostat 0.028 | silmitasertib -0.045 | [5] -0.205 | [6] -0.091 | entospletinib -0.054

PCLAF (UniProt Q15004)
inactive: [1] -0.007 | [2] 0.035 | [3] 0.109 | [4] 0.012 | entinostat -0.04 | vorinostat -0.045 | citarinostat 0.035 | silmitasertib -0.009 | [5] 0.008 | [6] -0.066 | entospletinib -0.132

PTRHD1 (UniProt Q6GMV3)
UniProt Q6GMV3, sequence (Q6GMV3 whole entry, looked up): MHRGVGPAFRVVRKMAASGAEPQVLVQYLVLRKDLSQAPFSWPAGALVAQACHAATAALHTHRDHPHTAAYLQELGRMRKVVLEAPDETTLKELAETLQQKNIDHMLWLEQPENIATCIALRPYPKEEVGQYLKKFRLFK
inactive: [1] -0.02 | [2] 0.037 | [3] -0.009 | [4] 0.03 | entinostat 0.095 | vorinostat -0.099 | citarinostat 0.026 | silmitasertib -0.006 | [5] -0.065 | [6] -0.006 | entospletinib 0.064

PSMB6 (UniProt P28072)
inactive: [1] 0.024 | [2] 0.006 | [3] 0.046 | [4] 0.044 | entinostat -0.054 | vorinostat -0.093 | citarinostat -0.046 | silmitasertib -0.004 | [5] 0.044 | [6] -0.034 | entospletinib 0.008

PDE2A (UniProt O00408)
inactive: [1] 0.035 | [2] -0.008 | [3] -0.018 | [4] -0.033 | entinostat -0.082 | vorinostat 0.118 | citarinostat -0.032 | silmitasertib 0.035 | [5] -0.052 | [6] 0.018 | entospletinib 0.015

PTGR2 (UniProt Q8N8N7)
active: [5] 0.611
inactive: [1] -0.039 | [2] -0.077 | [3] 0.123 | [4] -0.164 | entinostat -0.05 | vorinostat -0.149 | citarinostat 0.009 | silmitasertib -0.011 | [6] 0.231 | entospletinib 0.043

PXK (UniProt Q7Z7A4)
inactive: [1] -0.057 | [2] -0.044 | [4] -0.073 | entinostat 0.014 | vorinostat 0.018 | citarinostat 0.021 | silmitasertib -0.002 | [5] -0.043 | [6] 0.008 | entospletinib 0.009
active: [3] -0.279

PATL1 (UniProt Q86TB9)
inactive: [1] 0.054 | [2] -0.213 | [3] -0.047 | [4] -0.025 | entinostat 0.052 | vorinostat 0.106 | citarinostat 0.02 | silmitasertib 0.04 | [5] 0.069 | [6] -0.093 | entospletinib 0.076

PLIN2 (UniProt Q99541)
inactive: [1] 0.019 | [2] -0.194 | [3] -0.353 | [4] -0.059 | entinostat 0.077 | vorinostat 0.203 | citarinostat 0.027 | silmitasertib 0.035 | [5] -0.046 | [6] -0.044 | entospletinib 0.043

PRG4 (UniProt Q92954)
inactive: [1] -0.168 | [2] -0.113 | [3] -0.16 | [4] -0.068 | entinostat -0.156 | vorinostat 0.201 | citarinostat -0.015 | silmitasertib 0 | [5] -0.109 | [6] -0.097 | entospletinib -0.006

PSMD9 (UniProt O00233)
inactive: [1] 0.041 | [2] 0.017 | [3] 0.022 | [4] 0.072 | entinostat 0.017 | vorinostat 0.086 | citarinostat 0.029 | silmitasertib -0.013 | [5] -0.027 | [6] 0.005 | entospletinib -0.034

PSMC2 (UniProt P35998)
UniProt P35998, sequence (P35998 whole entry, looked up): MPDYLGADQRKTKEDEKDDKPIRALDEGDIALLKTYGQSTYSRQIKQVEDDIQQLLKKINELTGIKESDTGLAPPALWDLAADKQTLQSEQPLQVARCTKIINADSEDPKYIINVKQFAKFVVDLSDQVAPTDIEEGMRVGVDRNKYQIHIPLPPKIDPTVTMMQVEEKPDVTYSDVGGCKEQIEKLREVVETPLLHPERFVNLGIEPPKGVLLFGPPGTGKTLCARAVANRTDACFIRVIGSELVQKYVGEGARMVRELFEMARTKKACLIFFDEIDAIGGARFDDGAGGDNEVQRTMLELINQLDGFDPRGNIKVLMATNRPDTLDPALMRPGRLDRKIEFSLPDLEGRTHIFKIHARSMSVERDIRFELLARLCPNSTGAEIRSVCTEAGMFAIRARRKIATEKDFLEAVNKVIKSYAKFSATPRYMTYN
inactive: [1] 0.014 | [2] -0.013 | [3] 0.026 | [4] 0.091 | entinostat -0.025 | vorinostat -0.018 | citarinostat -0.04 | silmitasertib -0.015 | [5] 0.087 | [6] -0.086 | entospletinib 0.02

PSMC4 (UniProt P43686)
UniProt P43686, sequence (P43686 whole entry, looked up): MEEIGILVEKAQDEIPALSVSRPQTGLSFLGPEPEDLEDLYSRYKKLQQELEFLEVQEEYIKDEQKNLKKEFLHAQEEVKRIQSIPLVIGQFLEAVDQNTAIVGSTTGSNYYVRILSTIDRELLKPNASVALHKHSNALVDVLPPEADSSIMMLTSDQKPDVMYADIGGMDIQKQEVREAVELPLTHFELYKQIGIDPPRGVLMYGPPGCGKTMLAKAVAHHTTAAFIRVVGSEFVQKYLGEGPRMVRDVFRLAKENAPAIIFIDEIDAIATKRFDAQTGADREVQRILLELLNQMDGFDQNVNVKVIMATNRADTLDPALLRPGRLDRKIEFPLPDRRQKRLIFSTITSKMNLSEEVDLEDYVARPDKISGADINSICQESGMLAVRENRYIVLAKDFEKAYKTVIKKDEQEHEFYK
inactive: [1] 0.018 | [2] -0.016 | [3] 0.028 | [4] 0.027 | entinostat -0.023 | vorinostat -0.023 | citarinostat -0.015 | silmitasertib -0.015 | [5] 0.043 | [6] -0.051 | entospletinib -0.008

POLR2A (UniProt P24928)
inactive: [1] -0.057 | [2] 0.121 | [3] -0.049 | [4] -0.094 | entinostat 0.049 | vorinostat -0.067 | citarinostat -0.062 | silmitasertib 0.086 | [5] 0.059 | [6] -0.05 | entospletinib 0.162

PCNT (UniProt O95613)
inactive: [1] -0.341 | [2] -0.277 | [3] -0.106 | [4] -0.294 | entinostat -0.129 | vorinostat -0.137 | citarinostat -0.076 | silmitasertib 0.11 | [5] -0.142 | [6] -0.233 | entospletinib 0.14

PNPLA8 (UniProt Q9NP80)
inactive: [1] -0.035 | [2] 0.007 | [3] -0.038 | [4] -0.038 | entinostat -0.031 | vorinostat 0.111 | citarinostat 0.049 | silmitasertib -0.036 | [5] -0.017 | [6] -0.052 | entospletinib -0.015

PRPF3 (UniProt O43395)
UniProt O43395, sequence (O43395 whole entry, looked up): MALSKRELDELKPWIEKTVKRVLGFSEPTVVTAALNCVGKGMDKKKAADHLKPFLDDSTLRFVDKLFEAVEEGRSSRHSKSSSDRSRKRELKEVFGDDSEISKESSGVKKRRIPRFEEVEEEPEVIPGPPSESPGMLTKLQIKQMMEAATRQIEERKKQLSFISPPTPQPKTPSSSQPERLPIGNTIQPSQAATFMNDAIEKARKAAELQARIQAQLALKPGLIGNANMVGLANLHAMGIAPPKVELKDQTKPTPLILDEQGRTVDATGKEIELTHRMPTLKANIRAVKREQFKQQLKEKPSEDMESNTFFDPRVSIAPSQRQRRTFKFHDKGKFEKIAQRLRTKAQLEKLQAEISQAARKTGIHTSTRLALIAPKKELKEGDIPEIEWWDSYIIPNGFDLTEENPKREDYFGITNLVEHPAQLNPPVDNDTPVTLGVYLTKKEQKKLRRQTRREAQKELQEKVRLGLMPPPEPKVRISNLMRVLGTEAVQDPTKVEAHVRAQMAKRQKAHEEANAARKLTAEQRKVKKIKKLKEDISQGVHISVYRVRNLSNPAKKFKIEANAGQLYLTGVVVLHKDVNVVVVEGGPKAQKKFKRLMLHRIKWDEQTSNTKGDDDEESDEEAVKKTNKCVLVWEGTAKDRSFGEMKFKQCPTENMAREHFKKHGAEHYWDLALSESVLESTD
inactive: [1] 0.026 | [2] -0.029 | [3] -0.099 | [4] -0.077 | entinostat 0.064 | vorinostat 0.128 | citarinostat 0.194 | silmitasertib -0.014 | [5] -0.063 | [6] 0 | entospletinib -0.08

POMK (UniProt Q9H5K3)
active: entospletinib -0.293
inactive: [1] 0 | [2] 0.058 | [3] -0.173 | [4] -0.044 | entinostat 0.045 | vorinostat 0.04 | citarinostat 0.105 | silmitasertib 0.101 | [5] 0.017 | [6] -0.303

PRUNE1 (UniProt Q86TP1)
inactive: [1] -0.004 | [2] -0.012 | [3] -0.179 | [4] 0.052 | entinostat 0.041 | vorinostat 0.04 | citarinostat 0.006 | silmitasertib 0.138 | [5] -0.107 | [6] 0.018 | entospletinib 0.029

PLBD2 (UniProt Q8NHP8)
UniProt Q8NHP8, sequence (Q8NHP8 whole entry, looked up): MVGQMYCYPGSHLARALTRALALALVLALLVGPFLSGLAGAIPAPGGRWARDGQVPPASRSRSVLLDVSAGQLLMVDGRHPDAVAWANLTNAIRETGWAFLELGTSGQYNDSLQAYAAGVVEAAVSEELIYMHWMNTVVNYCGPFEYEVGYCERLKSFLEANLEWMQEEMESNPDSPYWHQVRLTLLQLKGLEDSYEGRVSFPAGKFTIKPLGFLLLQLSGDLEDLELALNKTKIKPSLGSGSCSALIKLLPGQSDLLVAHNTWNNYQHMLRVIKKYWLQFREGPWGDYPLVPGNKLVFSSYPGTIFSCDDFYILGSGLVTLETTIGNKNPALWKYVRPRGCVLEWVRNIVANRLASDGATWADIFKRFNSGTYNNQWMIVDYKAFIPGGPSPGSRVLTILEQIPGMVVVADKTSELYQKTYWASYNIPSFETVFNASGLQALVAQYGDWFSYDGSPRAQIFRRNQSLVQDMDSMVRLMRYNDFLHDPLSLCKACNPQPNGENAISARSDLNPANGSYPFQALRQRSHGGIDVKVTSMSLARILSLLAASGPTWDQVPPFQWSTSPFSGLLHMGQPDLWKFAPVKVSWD
inactive: [1] -0.002 | [2] 0.049 | [3] -0.091 | [4] -0.004 | entinostat -0.008 | vorinostat -0.073 | citarinostat 0.003 | silmitasertib 0.017 | [5] 0.001 | [6] -0.006 | entospletinib -0.038

PITRM1 isoform 2 (UniProt Q5JRX3)
inactive: [1] 0.116 | [2] -0.077 | [3] -0.051 | [4] -0.061 | entinostat 0.097 | vorinostat 0.089 | citarinostat 0.104 | silmitasertib -0.045 | [5] 0.05 | [6] 0.096 | entospletinib -0.103

PPP4R3B (UniProt Q5MIZ7)
UniProt Q5MIZ7, sequence (Q5MIZ7 whole entry, looked up): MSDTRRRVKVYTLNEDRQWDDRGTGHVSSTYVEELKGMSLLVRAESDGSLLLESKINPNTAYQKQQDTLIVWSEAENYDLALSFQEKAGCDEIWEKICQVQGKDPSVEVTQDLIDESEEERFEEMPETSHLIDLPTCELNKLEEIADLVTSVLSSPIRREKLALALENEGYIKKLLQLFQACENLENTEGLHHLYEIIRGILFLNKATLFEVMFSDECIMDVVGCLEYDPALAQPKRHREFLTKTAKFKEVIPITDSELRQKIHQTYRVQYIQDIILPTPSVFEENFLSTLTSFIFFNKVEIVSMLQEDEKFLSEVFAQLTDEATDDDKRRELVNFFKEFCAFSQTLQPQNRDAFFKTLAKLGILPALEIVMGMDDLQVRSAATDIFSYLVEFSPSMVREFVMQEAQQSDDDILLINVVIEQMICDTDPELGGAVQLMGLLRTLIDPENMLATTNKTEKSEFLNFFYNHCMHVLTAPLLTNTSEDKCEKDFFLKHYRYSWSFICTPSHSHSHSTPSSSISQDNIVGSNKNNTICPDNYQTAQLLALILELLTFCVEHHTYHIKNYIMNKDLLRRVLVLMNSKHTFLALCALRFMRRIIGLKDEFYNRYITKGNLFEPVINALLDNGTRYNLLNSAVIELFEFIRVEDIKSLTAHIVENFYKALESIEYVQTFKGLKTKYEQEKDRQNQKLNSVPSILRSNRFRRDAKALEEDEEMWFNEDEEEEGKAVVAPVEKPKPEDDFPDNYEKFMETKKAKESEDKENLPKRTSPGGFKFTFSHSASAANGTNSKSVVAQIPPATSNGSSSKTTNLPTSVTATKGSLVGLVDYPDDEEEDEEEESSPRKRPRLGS
inactive: [1] -0.068 | [2] -0.082 | [3] -0.069 | [4] -0.079 | entinostat 0.047 | vorinostat 0.089 | citarinostat 0.086 | silmitasertib 0.077 | [5] -0.1 | [6] 0.087 | entospletinib -0.064

PTPA (UniProt A6PVN8)
inactive: [1] -0.015 | [2] -0.057 | [3] -0.062 | [4] -0.003 | entinostat -0.04 | vorinostat 0.099 | citarinostat -0.098 | silmitasertib 0.266 | [5] 0.05 | [6] -0.05 | entospletinib -0.004

POLA1 (UniProt P09884)
UniProt P09884, sequence (P09884 whole entry, looked up): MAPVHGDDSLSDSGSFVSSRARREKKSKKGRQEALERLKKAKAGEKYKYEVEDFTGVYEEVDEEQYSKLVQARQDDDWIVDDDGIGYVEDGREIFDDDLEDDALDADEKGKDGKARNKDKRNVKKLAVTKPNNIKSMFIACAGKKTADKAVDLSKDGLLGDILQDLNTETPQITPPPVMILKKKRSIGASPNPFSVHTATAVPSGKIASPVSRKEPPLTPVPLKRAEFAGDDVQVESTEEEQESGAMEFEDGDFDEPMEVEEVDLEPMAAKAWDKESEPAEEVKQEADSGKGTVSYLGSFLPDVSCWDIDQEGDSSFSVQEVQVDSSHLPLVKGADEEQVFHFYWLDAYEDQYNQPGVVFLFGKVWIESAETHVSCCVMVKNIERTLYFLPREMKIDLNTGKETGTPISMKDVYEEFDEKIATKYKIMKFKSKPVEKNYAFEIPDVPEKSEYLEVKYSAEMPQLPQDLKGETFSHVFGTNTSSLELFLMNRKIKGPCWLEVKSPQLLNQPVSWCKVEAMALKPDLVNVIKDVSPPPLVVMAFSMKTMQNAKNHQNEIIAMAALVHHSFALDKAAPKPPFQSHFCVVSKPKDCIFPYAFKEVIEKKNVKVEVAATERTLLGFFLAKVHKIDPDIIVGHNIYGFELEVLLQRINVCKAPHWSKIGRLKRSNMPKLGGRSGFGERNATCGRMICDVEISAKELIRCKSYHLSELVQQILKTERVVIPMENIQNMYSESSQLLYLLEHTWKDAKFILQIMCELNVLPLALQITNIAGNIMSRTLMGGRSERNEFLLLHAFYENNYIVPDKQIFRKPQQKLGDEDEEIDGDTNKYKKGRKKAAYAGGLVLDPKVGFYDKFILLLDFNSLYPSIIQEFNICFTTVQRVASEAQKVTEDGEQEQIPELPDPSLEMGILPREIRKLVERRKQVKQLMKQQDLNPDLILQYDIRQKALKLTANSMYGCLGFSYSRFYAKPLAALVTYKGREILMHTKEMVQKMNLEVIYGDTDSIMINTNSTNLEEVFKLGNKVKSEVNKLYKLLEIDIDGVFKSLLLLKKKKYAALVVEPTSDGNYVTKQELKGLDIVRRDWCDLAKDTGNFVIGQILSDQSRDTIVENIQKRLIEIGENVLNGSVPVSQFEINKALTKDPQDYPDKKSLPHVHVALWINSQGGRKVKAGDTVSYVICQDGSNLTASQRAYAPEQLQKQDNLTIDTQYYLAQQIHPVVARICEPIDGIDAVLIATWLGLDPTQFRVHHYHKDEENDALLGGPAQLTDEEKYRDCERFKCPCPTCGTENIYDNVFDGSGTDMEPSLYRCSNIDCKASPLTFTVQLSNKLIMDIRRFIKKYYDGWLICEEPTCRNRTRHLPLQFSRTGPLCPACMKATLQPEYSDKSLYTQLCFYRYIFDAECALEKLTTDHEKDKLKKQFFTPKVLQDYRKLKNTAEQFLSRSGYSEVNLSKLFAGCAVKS
inactive: [1] -0.014 | [2] -0.068 | [3] -0.225 | [4] -0.04 | entinostat 0.07 | vorinostat 0.054 | citarinostat 0.155 | silmitasertib 0.021 | [5] -0.113 | [6] 0.227 | entospletinib -0.106

PRKACA (UniProt P17612)
inactive: [1] 0.097 | [2] 0.048 | [3] -0.132 | [4] -0.025 | entinostat -0.019 | vorinostat 0.02 | citarinostat 0.023 | silmitasertib -0.051 | [5] 0.05 | [6] -0.067 | entospletinib 0.007
